Screening results: PubChem, National Center for Advancing Translational Sciences (NCATS)
The sample as a whole holds a higher share of hits than the screen did.
15-hLO inh = qHTS Assay for Inhibitors of 15-hLO (15-human lipoxygenase); Potency, µM (series often up to 57.1 µM), most hits filed as inhibitors; AID 887, 2007; Polyunsaturated fatty acid lipoxygenase ALOX15 (Homo sapiens), P16050; purified 15hLO-1, xylenol orange hydroperoxide absorbance; 1.4% of 74,000 active; note: nearly all actives have a fitted effect of over 55% in size
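Purified human 15hLO-1 (40 nM final) in 25 mM Hepes pH 7.5, 0.01% Triton X-100 was preincubated with compound 15 min at room temperature, then reacted 6 min with 50 uM arachidonic acid; hydroperoxide detected by Fe-XO, 573/405 nm absorbance ratio.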
15-hLO-2 inh = qHTS Assay for Inhibitors of 15-hLO-2 (15-human lipoxygenase 2); Polyunsaturated fatty acid lipoxygenase ALOX15B (Homo sapiens), O15296; purified 15hLO-2, xylenol orange hydroperoxide absorbance; Potency, µM (top dose mostly 57.1 µM), hits mostly inhibitors; 0.56% of 110,000 active; AID 881, 2007; note: nearly all actives have a fitted effect of over 60% in size
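Read-out: hydroperoxide product oxidises ferrous iron, measured as xylenol orange complex via the 573-to-405 nm absorbance ratio after 30 min. Reaction: 50 nM enzyme, 15 min compound preincubation, 45 uM arachidonic acid, 90 min RT, Hepes pH 7.5 with Triton X-100.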
YjeE inh = qHTS Assay for Inhibitors of YjeE. tRNA threonylcarbamoyladenosine biosynthesis protein TsaE (Escherichia coli (strain …. purified YjeE enzyme, qHTS inhibition assay. Potency, µM. 0.05% of 71,000 active. AID 605, 2007
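Purified YjeE (10 uM) with BODIPY Texas Red-labeled ADP probe (2 uM); compounds pin-transferred, 15 min at room temperature. Binding inhibition read as decreased fluorescence polarization; ADP titration as control.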
DNA Pol III inh = qHTS Assay for Inhibitors of DNA Polymerase III Holoenzyme System; 0.25% of 71,000 active; Potency, µM (highest dose often 57.1 µM); reconstituted DNA polymerase III holoenzyme replication, biochemical
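Reconstituted *E. coli* holoenzyme (0.35 nM Pol III, 1 nM beta, 154 nM SSB, 2 nM primase) was preincubated with compound for 15 min at RT. Synthesis on 1.4 nM ssM13Gori ran 35 min, then was stopped with PicoGreen/EDTA and read as dsDNA fluorescence.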
BRCT PPI green = qHTS Assay for Inhibitors of BRCT-Phosphoprotein Interaction (Green Fluorophore); 0.05% of 75,000 active; Breast cancer type 1 susceptibility protein (Homo sapiens), P38398; Potency, µM (series often up to 76.9 µM), usual class: inhibitors; BRCA1 BRCT-phosphopeptide binding, green fluorescence polarization; AID 875, 2007
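Fluorescence polarization: His-tagged BRCT (~35 kDa BRCA1 C-terminus, 250 nM) bound to 100 nM fluorescein-labeled phosphorylated 10-aa BACH1 peptide, pH 7.3 phosphate buffer with DTT and Tween 20. Compounds incubated 12 min at room temperature; inhibition read as lowered polarization.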
BRCT inh red = qHTS Assay for Inhibitors of BRCT-Phosphoprotein Interaction (Red Fluorophore); Breast cancer type 1 susceptibility protein (Homo sapiens), P38398; BRCT-phosphopeptide binding, red fluorescence polarization; Potency, µM (doses to about 76.9 µM), actives largely listed as inhibitors; 0.03% of 75,000 active
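Rhodamine-labelled pBACH1 10-mer (100 nM) bound to BRCT domain (100 nM) at pH 7.3; compounds incubated 12 min room temperature, polarization read. Free peptide defines full inhibition; unlabelled decapeptide titrated as control.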
A number is an active result; - = inactive; ? = inconclusive; . = not tested or not shown; ! = a repeat was not active; [ ] = dose if it differs, or a comment. Calls come from the whole dose curve; as a rule, active = well fitted curve in the direction sought with a large enough effect; inconclusive = small, poorly fitted or top-dose-only effect, or another doubt; inactive = no such curve, though single readings can be large; an effect the other way counts as inactive or inconclusive.

SMILES	15-hLO inh	15-hLO-2 inh	YjeE inh	DNA Pol III inh	BRCT PPI green	BRCT inh red
O=C(c1cc2c(s1)CCCC2)N1CCC2(CC1)OCCO2	-	7.9µM	-	-	-	-
C[C@H](N[C@@H](C)CCc1ccccc1)[C@H](O)c1ccc(O)cc1	-	-	-	-	-	-
C[C@H](c1ccccc1)N1CCN([C@@H](C)c2ccccc2)CC1	-[11.4 µM]	-[11.4 µM]	-	-[11.4 µM]	-[15.4 µM]	-[15.4 µM]
CC(=O)[C@@H]1CC[C@@H]2[C@H]3CC[C@H]4C[C@@H](O)CC[C@]4(C)[C@@H]3C(=O)C[C@]21C	.	.	-	-	.	.
Oc1ccc(Cl)cc1Cc1cc(Cl)ccc1O	13µM	-	-	-	-	-
O=C(O)c1cccc(Cl)c1	-	-	-	-	-	-
N#C/C(=C\c1ccc(O)c(O)c1)C(N)=S	4µM	25µM	-	-	-	-
c1cc2cc(c1)C[n+]1ccc(c3ccccc31)NCc1ccc(cc1)CNc1cc[n+](c3ccccc13)C2	?	-	-	32µM	-	-
COc1ccc2[nH]cc(C3=CCNCC3)c2c1	-	-	-	-	-	-
O=C(O)c1cc[c]([Hg][Cl])cc1	1.6µM	3.2µM	-	-	-	-
CN1CC=C(c2c[nH]c3ccccc23)CC1	0.63µM	.	-	-	-	-
C=CCN1CC[C@]23c4c5ccc(O)c4O[C@@H]2C(=O)CC[C@@]3(O)[C@H]1C5	-	-	-	-	-	-
CC(=O)[O-].CC(=O)[O-].O.O.[Cd+2]	.	?	?	0.25µM	-	-
CC(C)c1cccc(O)c(=O)c1	?	13µM	.	.	-[3.08 µM]	-
CN1C[C@@H](CNC(=O)OCc2ccccc2)C[C@H]2c3cccc4c3c(cn4C)C[C@@H]21	.	.	-	-	.	.
O=C(O)[C@@H]1[C@H](C(=O)O)[C@]2(Cl)C(Cl)=C(Cl)[C@@]1(Cl)C2(Cl)Cl	2.5µM	?	-	2µM	-[15.4 µM]	-[15.4 µM]
O=C1CN=C(c2cccs2)c2c(sc3c2CCCC3)N1	16µM	-	-	-	-	-
CCCCC/C=C\C/C=C\C/C=C\C/C=C\CCCC(=O)NCCCl	.	-[0.0915 µM]	.	.	.	.
[O]=[Cr](=[O])([OH])[O][Cr](=[O])(=[O])[OH]	-	-	-	5µM!	-	-
COc1ccc2c(c1)CC1(CN2C)C(=O)NC(=O)N(CCc2ccccc2)C1=O (configuration not stated)	16µM	-	-	-	-	-
O=Cc1ccc(Cl)cc1Cl	-	-	-	-	-	-
CC(=O)[O][Hg][c]1ccccc1	0.013µM	0.32µM	-	-	-	-
COc1cc(CN2C(=O)NC(=O)C3(Cc4cc(C)ccc4N(C)C3)C2=O)cc(OC)c1 (configuration not stated)	-	-	-	-	-	-
CCN(CC)c1ncnc2c1ncn2[C@@H]1O[C@@H](COP(=O)(O)OP(=O)(O)C(Br)(Br)P(=O)(O)O)[C@H](O)[C@@H]1O	-	-	-	-	-	-
O=C1C[C@@H]2OCC=C3CN4CC[C@]56c7ccccc7N1[C@H]5[C@@H]2[C@H]3C[C@@H]46	.	.	-	-	.	.
SMILES	15-hLO inh	15-hLO-2 inh	YjeE inh	DNA Pol III inh	BRCT PPI green	BRCT inh red
CCCCC/C=C\C/C=C\C/C=C\C/C=C\CCCC(=O)O	0.32µM	?	.	.	-	-
CC(=O)/C=C/c1ccccc1	-	-	-	-	-	-
CCC(C)N1C(=O)NC(=O)C2(Cc3c(ccc4ccccc34)N(C)C2)C1=O (configuration not stated)	-	5µM	-	-	-	-
O=S1OCC2C(CO1)C1(Cl)C(Cl)=C(Cl)C2(Cl)C1(Cl)Cl (configuration not stated)	-	-	-	-	-	-
Cc1ccccc1C1=NCC(=O)N(CC(=O)NCc2ccco2)c2sc3c(c21)CCCC3	25µM	-	-	-	-	-
CCCCCCCCCCCCCC(=O)O[C@H]1[C@@H](C)[C@@]2(O)[C@@H](C=C(CO)C[C@]3(O)C(=O)C(C)=C[C@@H]23)C2C(C)(C)[C@]21OC(C)=O (some centres not stated)	-	-	-	-	-	-
Oc1cc2c(cc1O)[C@H]1c3ccccc3CN[C@@H]1CC2	?	?	-	-	-	-
c1ccc2c(c1)Nc1ccccc1S2	6.3µM	5µM	-	-	-	-
COCCCOc1ccnc(CS(=O)c2nc3ccccc3[nH]2)c1C (configuration not stated)	.	13µM	.	.	.	.
C=CC(C)=O	-	-	-	-	-	-
CC1=NN(c2ccc(S(=O)(=O)O)cc2C)C(=[OH+])[C@H]1N=Nc1cc(S(=O)(=O)O)ccc1C(=O)O.O.[Cr]	-[11.4 µM]	-[11.4 µM]	-	-[11.4 µM]	-[15.4 µM]	-[15.4 µM]
C#CCN[C@@H](C)Cc1ccccc1	-	-	-	-	-	-
Cc1c(OCC(F)(F)F)ccnc1CS(=O)c1nc2ccccc2[nH]1 (configuration not stated)	25µM!	?	-	-	-	-
Oc1cc2c(cc1O)[C@H]1c3ccccc3CN[C@H]1CC2	-	6.3µM	-	-	-	-
C[C@@]12CC[C@H]3[C@@H](CCC4=C(O)C(=O)CC[C@]43C)[C@H]1CCC2=O	-	-	-	-	-	-
C=CCN1CC[C@@]23CCCC[C@@H]2[C@@H]1Cc1ccc(O)cc13	-	-	-	-	-	-
CC[C@H](CO)NC(=O)[C@@H]1C=C2c3cccc4[nH]cc(c34)C[C@@H]2N(C)C1	-	-	-	-	-	-
Oc1ccccc1O	16µM	?	-	-	-	-
NC(=O)CI	32µM	?	-	-	-	-
O=C(O)c1ccccc1-c1c2cc(Br)c(=O)cc-2oc2[c]([Hg])c(O)c(Br)cc12	0.25µM	4µM	-	-	0.79µM	1.6µM
Oc1ccc2c3c1O[C@@H]1c4[nH]c5c(c4C[C@@]4(O)[C@@H](C2)N(CC2CC2)CC[C@]314)C[C@]1(O)[C@@H]2Cc3ccc(O)c4c3[C@@]1(CCN2CC1CC1)[C@H]5O4	-	-	-	-	-	-
C[CH2][Hg][S]c1ccccc1C(=O)O	1.3µM	0.63µM	.	.	-[3.08 µM]	-
Oc1cccc(Cl)c1Cl	-	-	-	-	-	-
O=C1NC(=O)[C@]2(Cc3ccccc3N3CCN(c4ccccc4)CC32)C(=O)N1Cc1ccccc1 (some centres not stated)	-	32µM	-	-	-	-
C[C@]12CC[C@H](O)C[C@@H]1CC[C@H]1[C@H]2CC[C@]2(C)[C@H](C(=O)CO)CC[C@@H]12	-	-	-	-	-	-
